Molecules are shown by their SMILES.

Assay [1] addresses T1, Aspartate--tRNA(Asp/Asn) ligase (Mycobacterium tuberculosis (strain ATCC 25618 / H37Rv)) (UniProt P9WFW3).
T1 sequence (whole entry): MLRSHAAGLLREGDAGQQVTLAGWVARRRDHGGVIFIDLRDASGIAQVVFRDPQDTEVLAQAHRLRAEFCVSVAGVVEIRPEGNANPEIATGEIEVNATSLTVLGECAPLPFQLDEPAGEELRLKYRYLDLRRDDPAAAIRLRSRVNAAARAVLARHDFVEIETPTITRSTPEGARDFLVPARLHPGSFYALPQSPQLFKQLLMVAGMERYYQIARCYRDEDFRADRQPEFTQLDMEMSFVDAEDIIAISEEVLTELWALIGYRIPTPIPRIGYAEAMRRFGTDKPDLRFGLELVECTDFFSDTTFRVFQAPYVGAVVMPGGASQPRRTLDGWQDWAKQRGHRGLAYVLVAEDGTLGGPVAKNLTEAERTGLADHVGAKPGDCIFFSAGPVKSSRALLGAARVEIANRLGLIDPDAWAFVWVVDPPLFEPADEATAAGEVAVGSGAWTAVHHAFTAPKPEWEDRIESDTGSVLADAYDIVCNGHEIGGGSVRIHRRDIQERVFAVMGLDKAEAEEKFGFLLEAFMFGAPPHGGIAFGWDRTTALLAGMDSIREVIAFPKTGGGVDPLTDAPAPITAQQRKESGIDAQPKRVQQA
The experiment in a line: Assay for Asp RNA synthetase-1 from Mycobacterium tuberculosis. It is filed as functional. The conditions noted are these: 30 µM. The arrangement: scale not given: direction of the effect not stated beside the values.

Assay [2] has as its target Shiga toxin 2 (Escherichia coli O157:H7) (UniProt P09385+P09386). The assay is described as follows: E. coli 0.157:H7 Shiga Toxin SOP - stx2 screening assay. The arrangement: scale not given: direction of the effect not stated beside the values. The conditions noted are these: 30 µM. It is filed as functional.

In the case of `COc1ccc(C)cc1NC(=O)Nc1cnc(N2CCN(C)CC2)nc1`, the Percent Effect in assay [1] is 0.539%; in assay [2], -18.8%.
As to `Clc1ccccc1-c1nc(CNCCn2cccn2)cs1`, the Percent Effect in assay [1] is -1.68%; in assay [2] it was 15.3%.
For `O=C(NCc1ccccn1)Nc1cc(C(F)(F)F)c[nH]c1=O`, the Percent Effect in assay [1] is 1.37%; in assay [2], -24.9%.
As to `Cc1nn(C)c(N(C)C)c1CNCc1cccnc1`, the Percent Effect was -1.51% in assay [1] and -13% in assay [2].
With `Cc1nn2c(N3CCC(O)C3)cc(-c3ccccc3)nc2c1C` (centres undefined), the Percent Effect in assay [1] was -2.73%; in assay [2] it was -33.6%.
For `Cc1nc2n(n1)CC(NCc1cc(Cl)c3c(c1)OCCCO3)CC2` (centres undefined), the Percent Effect in assay [1] turned out to be 6.55%; in assay [2], 22.8%.
Turning to `COCCCC1CCCN(C(=O)CCc2cc(O)no2)C1` (centres undefined), the Percent Effect in assay [1] was -7.41%; in assay [2], -0.726%.
Take `Cc1cnn(CC2CN(c3ncnc4ccsc34)CCO2)c1` (centres undefined): the Percent Effect is -1.51% in assay [1] and -0.262% in assay [2].
For `O=C(c1ccc[nH]1)N1CCc2c(COCC3CC3)cncc2C1`, in that order: -0.626% and 1.55%.
As to `CCOCCCNC(=O)c1ccccc1S(C)(=O)=O`, the Percent Effect in assay [1] is -2.28%; in assay [2], 0.226%.
For `Cc1nnc(NC(=O)NCc2cccnc2N(C)C)s1`, the Percent Effect in assay [1] was -2.76%; in assay [2], -16.1%.
The like results for `Cn1cnnc1C1CCCN(C(=O)c2ccc3c(c2)OCCCO3)C1` (centres undefined) were, in that order, 0% and 1.29%.
For `Cc1cnn(CC2CN(CC(=O)N(C)c3nccs3)CCO2)c1` (centres undefined), in that order: -6.72% and 11%.
Take `O=C1C[C@H]2[C@@H](CCN2C(=O)c2ccccc2)N1CCN1CCOCC1`: the values for the Percent Effect in assay [1] and in assay [2] were -3.74% and -0.799%, respectively.
Take `COCC(=O)N1CC[C@H]2C[C@H](C)O[C@@H]2C1`: the Percent Effect is -2.9% in assay [1] and 3.29% in assay [2].
Take `Cc1ccc(S(=O)(=O)N2C[C@@H]3C[C@@H](NC(=O)C(C)(C)C)[C@@H]3C2)cc1`: the figures for the Percent Effect in assay [1] and in assay [2] were 1.47% and 6.78%, respectively.
`Cn1cc(Cl)cc1C(=O)N1CCN(Cc2ccsc2)CC1`: the results for the Percent Effect in assay [1] and in assay [2] were -1.54% and 15.6%, respectively.

For the origin of these results see ChEMBL document CHEMBL3988442, “University of Dundee, Small-Polar-MMV Screening Library” (2021).
